Laboratory results published in the supplement of paper PMC7724964.

Legend:
Assay in all cases: phage ELISA signal ratio (GST-PRM binding over GST background); higher = stronger binding of peptide-phage to the PRM
[1] = molecular target: GGA3 1-153 VHS (domain begin residue: 1, domain end residue: 153)
How it was run: (§1)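 Five rounds of selection were carried out against human peptide recognition domains fused to the C-terminus of glutathione S-transferase (GST) and expressed in 96-well plates. The M13 phage library presented randomized hexadecapeptides, cysteine-free and glycine-flanked, on the gene-8 major coat protein. For each value, the phage ELISA signal on the GST-domain fusion was divided by the signal on GST alone.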

[2] = molecular target: T1, ESR2 263-500 Hormone_recep (domain begin residue: 263, domain end residue: 500), Q92731
T1 chain: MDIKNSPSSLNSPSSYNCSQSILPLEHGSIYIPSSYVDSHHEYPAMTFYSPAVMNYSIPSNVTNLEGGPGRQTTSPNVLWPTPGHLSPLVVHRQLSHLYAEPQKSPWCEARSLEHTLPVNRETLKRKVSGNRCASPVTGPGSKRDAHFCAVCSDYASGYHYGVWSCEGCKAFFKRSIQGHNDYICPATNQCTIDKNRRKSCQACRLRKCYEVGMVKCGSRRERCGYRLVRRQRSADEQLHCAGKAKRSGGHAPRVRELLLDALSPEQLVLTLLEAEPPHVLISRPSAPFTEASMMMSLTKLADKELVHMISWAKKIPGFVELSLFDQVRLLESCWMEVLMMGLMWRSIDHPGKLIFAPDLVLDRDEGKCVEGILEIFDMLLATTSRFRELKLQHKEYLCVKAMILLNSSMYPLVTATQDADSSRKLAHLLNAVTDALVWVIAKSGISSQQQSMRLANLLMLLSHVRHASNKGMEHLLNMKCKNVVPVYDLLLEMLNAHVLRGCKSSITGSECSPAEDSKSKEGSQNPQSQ
How it was run: as §1

[3] = molecular target: T2, ESRRG 219-458 Hormone_recep (domain begin residue: 219, domain end residue: 458), P62508
T2 chain: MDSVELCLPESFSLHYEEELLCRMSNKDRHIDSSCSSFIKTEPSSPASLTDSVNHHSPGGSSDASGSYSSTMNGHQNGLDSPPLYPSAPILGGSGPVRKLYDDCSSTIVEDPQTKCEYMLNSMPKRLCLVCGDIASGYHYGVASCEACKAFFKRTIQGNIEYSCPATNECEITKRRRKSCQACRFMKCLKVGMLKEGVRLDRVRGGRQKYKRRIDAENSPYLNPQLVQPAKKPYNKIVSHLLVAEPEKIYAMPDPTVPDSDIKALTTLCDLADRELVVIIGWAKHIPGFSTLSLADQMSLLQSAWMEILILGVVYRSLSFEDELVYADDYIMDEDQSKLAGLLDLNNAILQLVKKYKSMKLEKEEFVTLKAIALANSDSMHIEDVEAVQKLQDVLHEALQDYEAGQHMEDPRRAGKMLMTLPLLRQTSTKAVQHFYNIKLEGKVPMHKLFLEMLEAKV
How it was run: as §1

[4] = molecular target: PCMT1 1-227 PCMT (domain begin residue: 1, domain end residue: 227), P22061
How it was run: as §1

[5] = molecular target: T3, ENAH 9-116 WH1 (domain begin residue: 9, domain end residue: 116), Q8N8S7
T3 chain: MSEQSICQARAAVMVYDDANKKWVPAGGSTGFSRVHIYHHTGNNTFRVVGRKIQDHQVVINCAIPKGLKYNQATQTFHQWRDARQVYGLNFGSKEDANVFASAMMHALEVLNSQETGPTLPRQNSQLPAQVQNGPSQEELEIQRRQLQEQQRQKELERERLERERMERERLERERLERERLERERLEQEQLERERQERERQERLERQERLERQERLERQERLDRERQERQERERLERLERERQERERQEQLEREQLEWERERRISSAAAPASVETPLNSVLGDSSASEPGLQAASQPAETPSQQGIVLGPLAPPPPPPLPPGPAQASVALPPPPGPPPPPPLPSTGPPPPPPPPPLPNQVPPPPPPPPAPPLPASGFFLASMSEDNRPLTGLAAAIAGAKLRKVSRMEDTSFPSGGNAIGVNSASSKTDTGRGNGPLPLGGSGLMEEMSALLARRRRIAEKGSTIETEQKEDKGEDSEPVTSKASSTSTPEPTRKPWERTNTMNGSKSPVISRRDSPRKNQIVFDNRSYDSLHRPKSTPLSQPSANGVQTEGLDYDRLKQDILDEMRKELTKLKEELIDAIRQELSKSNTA
How it was run: as §1

[6] = molecular target: T4, ESRRA 179-423 Hormone_recep (domain begin residue: 179, domain end residue: 423), P11474
T4 chain: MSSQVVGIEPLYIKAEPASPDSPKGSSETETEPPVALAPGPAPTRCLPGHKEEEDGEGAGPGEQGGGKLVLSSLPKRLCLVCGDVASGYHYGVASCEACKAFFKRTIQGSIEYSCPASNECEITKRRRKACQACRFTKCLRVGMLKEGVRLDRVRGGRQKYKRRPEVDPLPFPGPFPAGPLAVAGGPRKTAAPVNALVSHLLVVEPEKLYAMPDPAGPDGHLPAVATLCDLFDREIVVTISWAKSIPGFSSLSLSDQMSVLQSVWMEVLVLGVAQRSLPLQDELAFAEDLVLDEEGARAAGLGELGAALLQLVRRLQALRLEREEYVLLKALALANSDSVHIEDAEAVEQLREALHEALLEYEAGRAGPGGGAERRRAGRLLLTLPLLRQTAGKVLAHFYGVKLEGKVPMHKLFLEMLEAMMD
How it was run: as §1

[7] = molecular target: T5, SPRED1 13-131 WH1 (domain begin residue: 13, domain end residue: 131), Q7Z699
T5 chain: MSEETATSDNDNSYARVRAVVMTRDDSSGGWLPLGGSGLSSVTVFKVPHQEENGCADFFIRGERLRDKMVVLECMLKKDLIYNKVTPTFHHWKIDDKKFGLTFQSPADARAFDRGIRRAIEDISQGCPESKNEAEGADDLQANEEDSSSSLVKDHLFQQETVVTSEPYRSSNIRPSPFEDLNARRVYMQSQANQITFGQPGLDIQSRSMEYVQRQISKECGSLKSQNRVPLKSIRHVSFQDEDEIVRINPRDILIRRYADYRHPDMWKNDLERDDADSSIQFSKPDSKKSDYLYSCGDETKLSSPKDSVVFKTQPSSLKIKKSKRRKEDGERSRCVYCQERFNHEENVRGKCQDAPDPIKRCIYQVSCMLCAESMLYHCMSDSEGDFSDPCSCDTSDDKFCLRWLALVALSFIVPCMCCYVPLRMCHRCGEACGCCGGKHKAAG
How it was run: as §1

[8] = molecular target: T6, FRS3 12-117 IRS (domain begin residue: 12, domain end residue: 117), O43559
T6 chain: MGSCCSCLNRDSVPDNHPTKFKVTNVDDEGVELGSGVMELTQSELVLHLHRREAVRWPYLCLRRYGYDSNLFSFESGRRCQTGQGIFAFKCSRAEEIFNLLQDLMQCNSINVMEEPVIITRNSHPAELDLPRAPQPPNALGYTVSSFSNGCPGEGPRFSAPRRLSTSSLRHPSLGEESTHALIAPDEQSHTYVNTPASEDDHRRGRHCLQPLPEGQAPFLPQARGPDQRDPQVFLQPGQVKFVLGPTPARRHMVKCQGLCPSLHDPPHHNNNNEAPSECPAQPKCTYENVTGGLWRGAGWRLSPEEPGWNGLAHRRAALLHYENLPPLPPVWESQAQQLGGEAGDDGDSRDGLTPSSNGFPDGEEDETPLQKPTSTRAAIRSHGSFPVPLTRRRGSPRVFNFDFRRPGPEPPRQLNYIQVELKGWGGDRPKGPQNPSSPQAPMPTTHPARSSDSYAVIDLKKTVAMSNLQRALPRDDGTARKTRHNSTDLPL
How it was run: as §1

[9] = molecular target: EIF2S1 9-93 S1 (domain begin residue: 9, domain end residue: 93), P05198
How it was run: as §1

[10] = molecular target: PABPC1 96-174 RRM_1 (domain begin residue: 96, domain end residue: 174)
How it was run: as §1

[11] = molecular target: T7, GGA1 1-157 VHS (domain begin residue: 1, domain end residue: 157), Q9UJY5
T7 chain: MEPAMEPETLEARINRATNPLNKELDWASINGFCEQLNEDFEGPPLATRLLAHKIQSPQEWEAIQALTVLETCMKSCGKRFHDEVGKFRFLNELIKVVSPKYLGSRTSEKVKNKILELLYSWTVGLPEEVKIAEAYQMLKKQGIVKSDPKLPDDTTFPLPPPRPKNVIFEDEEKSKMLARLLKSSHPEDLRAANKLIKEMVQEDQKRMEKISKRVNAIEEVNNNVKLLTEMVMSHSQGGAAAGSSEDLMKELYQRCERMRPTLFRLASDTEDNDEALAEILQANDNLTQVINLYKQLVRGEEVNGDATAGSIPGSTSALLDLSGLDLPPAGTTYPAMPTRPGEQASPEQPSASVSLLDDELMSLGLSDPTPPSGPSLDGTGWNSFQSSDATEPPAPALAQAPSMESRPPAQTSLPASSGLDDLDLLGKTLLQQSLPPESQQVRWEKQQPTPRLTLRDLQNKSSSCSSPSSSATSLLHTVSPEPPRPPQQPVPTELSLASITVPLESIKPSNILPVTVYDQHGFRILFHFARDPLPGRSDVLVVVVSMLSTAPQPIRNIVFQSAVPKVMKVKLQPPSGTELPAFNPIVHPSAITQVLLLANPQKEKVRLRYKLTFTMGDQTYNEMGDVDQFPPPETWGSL
How it was run: as §1

[12] = molecular target: T8, EVL 1-130 WH1 (domain begin residue: 1, domain end residue: 130), Q9UI08
T8 chain: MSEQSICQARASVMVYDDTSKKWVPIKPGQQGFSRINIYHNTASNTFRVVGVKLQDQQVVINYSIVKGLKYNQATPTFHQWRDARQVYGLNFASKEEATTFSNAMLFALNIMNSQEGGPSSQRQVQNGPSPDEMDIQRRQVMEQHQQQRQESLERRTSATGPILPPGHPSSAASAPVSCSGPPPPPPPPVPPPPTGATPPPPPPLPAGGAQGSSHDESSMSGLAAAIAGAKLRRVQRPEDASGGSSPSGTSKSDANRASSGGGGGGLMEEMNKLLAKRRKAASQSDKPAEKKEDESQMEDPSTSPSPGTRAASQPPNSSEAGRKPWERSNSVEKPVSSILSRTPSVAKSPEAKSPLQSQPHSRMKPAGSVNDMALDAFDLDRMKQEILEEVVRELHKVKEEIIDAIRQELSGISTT
How it was run: as §1

[13] = molecular target: EIF4A1 29-237 DEAD (domain begin residue: 29, domain end residue: 237), P60842
How it was run: as §1

[14] = molecular target: T9, FKBP3 109-224 FKBP_C (domain begin residue: 109, domain end residue: 224), Q00688
T9 chain: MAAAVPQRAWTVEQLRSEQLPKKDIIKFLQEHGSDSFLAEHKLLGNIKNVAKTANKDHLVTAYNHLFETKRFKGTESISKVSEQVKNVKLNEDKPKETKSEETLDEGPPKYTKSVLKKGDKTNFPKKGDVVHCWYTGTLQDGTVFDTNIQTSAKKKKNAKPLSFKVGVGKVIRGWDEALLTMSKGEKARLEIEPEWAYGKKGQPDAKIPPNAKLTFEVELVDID
How it was run: as §1

[15] = molecular target: EIF4E 2-217 IF4E (domain begin residue: 2, domain end residue: 217), P06730
How it was run: as §1

Sequence of EIF2S1 9-93 S1 (domain begin residue: 9, domain end residue: 93), P05198 (P05198 whole entry): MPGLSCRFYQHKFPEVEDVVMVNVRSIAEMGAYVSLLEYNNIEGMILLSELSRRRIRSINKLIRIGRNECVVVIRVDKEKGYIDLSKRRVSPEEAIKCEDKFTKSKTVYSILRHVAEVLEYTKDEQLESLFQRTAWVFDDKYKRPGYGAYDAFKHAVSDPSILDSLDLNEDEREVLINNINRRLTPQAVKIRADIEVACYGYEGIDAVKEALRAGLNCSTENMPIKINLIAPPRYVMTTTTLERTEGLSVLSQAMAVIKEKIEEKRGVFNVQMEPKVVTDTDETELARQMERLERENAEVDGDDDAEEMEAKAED
Sequence of PCMT1 1-227 PCMT (domain begin residue: 1, domain end residue: 227), P22061 (P22061 whole entry): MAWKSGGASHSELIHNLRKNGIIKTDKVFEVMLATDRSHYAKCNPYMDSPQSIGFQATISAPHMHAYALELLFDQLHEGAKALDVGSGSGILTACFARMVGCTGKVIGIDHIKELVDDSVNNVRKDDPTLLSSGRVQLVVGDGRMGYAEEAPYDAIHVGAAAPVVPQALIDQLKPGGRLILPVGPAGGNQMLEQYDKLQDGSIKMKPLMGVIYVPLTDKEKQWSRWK
Sequence of EIF4E 2-217 IF4E (domain begin residue: 2, domain end residue: 217), P06730 (P06730 whole entry): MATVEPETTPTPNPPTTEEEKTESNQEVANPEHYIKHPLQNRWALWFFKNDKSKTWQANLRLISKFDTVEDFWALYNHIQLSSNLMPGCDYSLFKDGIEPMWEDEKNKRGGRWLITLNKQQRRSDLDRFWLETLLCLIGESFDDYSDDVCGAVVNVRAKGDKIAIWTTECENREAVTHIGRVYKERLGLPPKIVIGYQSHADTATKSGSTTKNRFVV
Sequence of EIF4A1 29-237 DEAD (domain begin residue: 29, domain end residue: 237), P60842 (P60842 whole entry): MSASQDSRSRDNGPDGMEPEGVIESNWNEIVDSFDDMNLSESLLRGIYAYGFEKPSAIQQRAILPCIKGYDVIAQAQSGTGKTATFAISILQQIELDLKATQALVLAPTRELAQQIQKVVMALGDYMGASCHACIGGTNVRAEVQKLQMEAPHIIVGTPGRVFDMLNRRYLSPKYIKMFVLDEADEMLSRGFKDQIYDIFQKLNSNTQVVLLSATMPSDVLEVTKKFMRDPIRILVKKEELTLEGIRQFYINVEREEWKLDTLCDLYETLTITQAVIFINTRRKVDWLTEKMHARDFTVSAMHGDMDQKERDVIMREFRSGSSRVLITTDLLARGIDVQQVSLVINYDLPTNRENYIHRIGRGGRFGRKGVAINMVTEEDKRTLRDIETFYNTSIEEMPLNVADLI

## VDEWSVMKYPVEQKWV
[1]
  phage ELISA signal ratio: 21.6

## EERTWSFEEWLWMPAM
[2]
  phage ELISA signal ratio: 26.6

## SFPFLKMYLDPEPDDV
[3]
  phage ELISA signal ratio: 11.2
[4]
  phage ELISA signal ratio: 11.2

## VTDNAWPYPPVAVSQH
[5]
  phage ELISA signal ratio: 7.69

## EFNQWFADHWQQWHYE
[6]
  phage ELISA signal ratio: 3.76
[7]
  phage ELISA signal ratio: 5.28

## QHLWHWEDTDYYEWSE
[1]
  phage ELISA signal ratio: 20.1

## HLDQPPWWTLQEWASH
[1]
  phage ELISA signal ratio: 12.2

## SQWMWIVHEPVKNLPK
[8]
  phage ELISA signal ratio: 3.36

## VWVAWSWMHSVQMEAD
[9]
  phage ELISA signal ratio: 12.3
[10]
  phage ELISA signal ratio: 12.3

## GEMDDPMMHFSWVAMW
[11]
  phage ELISA signal ratio: 12.6

## EHIQGHAPLLWEVLHS
[3]
  phage ELISA signal ratio: 10.8
[4]
  phage ELISA signal ratio: 10.8

## SRWVQIMHNGEETDSY
[8]
  phage ELISA signal ratio: 16.9

## VWQVPEWQTVQLEYMK
[8]
  phage ELISA signal ratio: 17.9

## GIGFEWVHDGWWPMWT
[12]
  phage ELISA signal ratio: 13.8

## MEPFTTWDQLPWWMQE
[1]
  phage ELISA signal ratio: 12.9

## EMPQYMMTWYYEPDST
[13]
  phage ELISA signal ratio: 5.95

## HADLQGLGVFEWQEPV
[14]
  phage ELISA signal ratio: 12.6

## WGAGVFLVADPQMEVV
[14]
  phage ELISA signal ratio: 5

## PDAMPLWHGHHVVPVY
[11]
  phage ELISA signal ratio: 18.9

## TMHHDDQLLDLYSVRK
[11]
  phage ELISA signal ratio: 18.5

## SSGSSTRPMRVTRAPT
[9]
  phage ELISA signal ratio: 4.01

## PQIQWYMDDILLVPTI
[11]
  phage ELISA signal ratio: 15.5

## WEGNQWEWPPAYMELM
[5]
  phage ELISA signal ratio: 7.2

## VGVYSLQDEPQKRVVV
[14]
  phage ELISA signal ratio: 6.15

## MTWWVAPWNESLDLWE
[8]
  phage ELISA signal ratio: 10.5

## FLYYYGLSHNWFGDQT
[15]
  phage ELISA signal ratio: 7.6

## HVEQWWTTESWPNWYT
[1]
  phage ELISA signal ratio: 15.3
